# Hits are enriched below; roughly 3.5% of the tested compounds scored in any of these assays.
# TEAD-YAP inh = TEAD-YAP interaction inhibition; HEK-TIYL cells, TEAD-Gal4/YAP UAS-luciferase luminescence; AID 1259422; 640,000 tested, 1.4% active; inhibition, % at 9.12 µM; in the data active = inhibition above about 32%;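 note: 0% = median of test compound wells and 100% = reference inhibitor wells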
# MITF inh = human MITF inhibition, primary screen; inhibition, % at 2.6 µM; AlphaScreen MITF homodimerization, bead proximity signal; AID 1259374; 650,000 tested, 0.91% active; in the data active = inhibition above about 50%;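 note: 0% = vehicle wells with protein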
# GPR151 ag = human GPR151 activation; Q8TDV0; PathHunter beta-arrestin GPR151 cells, luminescence; activation, % at 11.2 µM; 650,000 tested, 1% active; AID 1508602; in the data active = activation above about 4.9%;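 note: 0% = median of compound wells and 100% = cells with positive control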
# FBW7 act = activators of human E3 ligase FBW7 | Q969H0 | AlphaScreen FBW7–phospho-cyclin E peptide binding, activator screen | normalized activity (activation), % at 26.1 µM | 650,000 tested, 0.13% active; in the data active = normalized activity above about 1.9%;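 note: purified mutant Fbw7 with reduced substrate affinity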
# Target sequence (Q969H0 whole entry, looked up): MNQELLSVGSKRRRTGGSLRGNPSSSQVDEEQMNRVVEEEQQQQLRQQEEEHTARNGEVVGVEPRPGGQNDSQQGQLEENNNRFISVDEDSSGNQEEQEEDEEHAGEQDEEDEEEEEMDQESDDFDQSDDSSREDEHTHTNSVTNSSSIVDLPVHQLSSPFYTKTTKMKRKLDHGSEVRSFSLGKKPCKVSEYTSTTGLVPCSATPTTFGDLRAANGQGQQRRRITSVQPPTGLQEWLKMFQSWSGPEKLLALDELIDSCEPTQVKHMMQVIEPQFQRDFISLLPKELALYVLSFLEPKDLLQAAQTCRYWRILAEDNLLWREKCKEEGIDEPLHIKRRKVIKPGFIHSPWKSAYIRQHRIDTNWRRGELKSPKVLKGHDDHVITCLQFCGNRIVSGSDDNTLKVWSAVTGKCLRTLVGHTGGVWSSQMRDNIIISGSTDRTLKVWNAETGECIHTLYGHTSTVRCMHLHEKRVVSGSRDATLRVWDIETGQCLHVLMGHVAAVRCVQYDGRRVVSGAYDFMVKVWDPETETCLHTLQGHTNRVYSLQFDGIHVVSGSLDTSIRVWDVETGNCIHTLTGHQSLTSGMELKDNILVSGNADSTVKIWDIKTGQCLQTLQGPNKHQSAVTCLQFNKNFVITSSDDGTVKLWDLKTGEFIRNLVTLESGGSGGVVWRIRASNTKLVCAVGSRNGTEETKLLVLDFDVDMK
# MITF confirm = human MITF inhibition, confirmation | shares compounds with MITF inh | AlphaScreen MITF homodimerization, biotin/His-MITF beads | inhibition, % at 2.6 µM | 4,700 tested, 16% active;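 active = inhibition above a cutoff derived from the DMSO control wells, cut at about 28% in these data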;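 note: 0% = MITF dimer wells with DMSO only; inhibitors lower the bead chemiluminescence by keeping MITF from dimerizing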
# AS interf DR = optically interferes with AlphaScreen signal in dose response | 480 tested, 6% active | shares compounds with MITF inh | AlphaScreen optical interference counterscreen, cell-free | IC50, µM; call rule not given here
# AlphaScreen intf2 = counter-screen: compounds optically interfering with AlphaScreen. shares compounds with MITF inh. LysRS AlphaScreen counterscreen, signal interference, triplicate. inhibition, % at 2.6 µM. 4,700 tested, 7.6% active;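 active = inhibition above a cutoff derived from the DMSO control wells, cut at about 30% in these data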
# Starred values were filed as active, the others as inactive; . = no result shown.
SMILES,TEAD-YAP inh,MITF inh,GPR151 ag,FBW7 act,MITF confirm,AlphaScreen intf2,others
CCCC(CCC)C(=O)Nc1cccnc1,1.9,-12.0,0.3,-0.1,.,.,
COc1ccc(/C=N/Nc2ccc3ccccc3n2)c(OC)c1OC,-39.7,3.9,-0.9,0.0,.,.,
CCOC1=CC(c2ccc3c(c2)OCO3)CC(=O)c2c(C)oc(C)c21 (stereo unspecified),12.3,57.1*,0.4,-0.2,42.4*,22.0,AS interf DR=>6.48
CS(=O)(=O)N1CC[C@H]2[C@H](CCCN2C(=O)Cc2ccc(F)cc2)C1,12.7,-11.2,-0.8,-0.1,.,.,
Cc1ccc(C(=O)Oc2ccc(N3C(=O)C4CCC(C)CC4C3=O)cc2)cc1 (stereo unspecified),5.9,1.8,-1.7,0.4,.,.,
CCn1c2ccccc2c2cc(CN3CCN(Cc4cc(OC)c(OC)cc4OC)CC3)ccc21,-5.6,69.2*,-1.0,-0.3,13.2,21.1,
Cc1nc2c(c(=O)[nH]1)CN(Cc1c(F)cccc1F)CC2,-0.8,-6.9,-0.6,-0.1,.,.,
O=C(N/N=C/c1ccc(O)c(I)c1)c1ccc2c(c1)OCCO2,-15.0,-11.8,0.8,-0.1,.,.,
O=C(NCCc1ccc(O)cc1)c1cnc(-c2ccccc2)s1,-18.5,14.6,0.8,0.2,.,.,
COC(=O)C(C)CN1CCN(Cc2ccccc2)CC1 (stereo unspecified),-4.5,78.5*,-0.1,-0.3,23.9,-3.2,
CCCS(=O)(=O)N1CCN(Cc2ccc(CC)cc2)CC1,13.7,50.8*,1.2,0.0,1.9,8.0,
Cc1ccccc1C(=O)OC(C)CN1CCCC1 (stereo unspecified),4.8,-5.6,1.1,0.0,.,.,
Clc1cc(Cl)c(OCCCN2CCNCC2)c(Cl)c1,-3.6,56.5*,1.6,-0.5,-9.5,-1.8,
C=CCN1C(=O)/C(=C/c2ccco2)S/C1=N/S(=O)(=O)c1ccc(Cl)s1,-9.1,-10.7,-1.5,-0.2,.,.,
COc1cc(CN(C)CCN(C)C)cc(OC)c1,-2.9,63.7*,-0.6,0.0,1.2,-1.2,
COc1cc(NC(=S)NN2CCN(C)CC2)c(OC)cc1Cl,4.2,8.4,-1.1,-0.1,.,.,
O=C(Cc1ccc(F)cc1)N1CCn2c(nnc2C2CC2)C1,-1.4,-0.6,0.0,-0.2,.,.,
CCSc1ccccc1C(=O)NCc1ccc2c(c1)OCO2,9.5,74.6*,-1.4,-0.2,7.6,17.1,
Clc1cccc(Cl)c1OCCCCn1ccnc1,-0.2,52.2*,0.6,-0.1,4.5,4.9,
C=CCNCCCCOc1ccc(C)cc1[N+](=O)[O-],-1.5,74.5*,1.2,-0.2,-3.8,-0.2,
COc1cc(CN2CCC(C(=O)NC3CCCC3)CC2)ccc1O,4.6,59.6*,0.5,0.2,-15.7,2.0,
COc1cc(OC)c(OC)cc1CN1CCN(Cc2ccc(C)cc2)CC1,1.1,63.2*,0.9,-0.2,71.3*,16.0,AS interf DR=>5.76
NC(=O)c1ccccc1Nc1cc(Oc2ccc(N3CCNCC3)cc2)ncc1C(F)(F)F,3.1,-12.5,-1.7,0.7,.,.,
COc1ccc(C2/C(=C(/O)c3ccc(C)cc3)C(=O)C(=O)N2CCN(C)C)cc1OC (stereo unspecified),-1.2,2.8,0.0,0.0,.,.,
CNC(=O)CSCc1cccc(Br)c1,-5.1,24.0,-0.3,0.8,.,.,
SMILES,TEAD-YAP inh,MITF inh,GPR151 ag,FBW7 act,MITF confirm,AlphaScreen intf2,others
O=[N+]([O-])c1ccccc1S(=O)(=O)N1CCN(Cc2cccc(F)c2)CC1,-0.4,56.2*,0.0,-0.1,7.6,14.2,
Cc1ccc(S(=O)(=O)N2CCN(Cc3ccccc3C(F)(F)F)CC2)cc1,-38.2,67.3*,1.5,0.1,3.8,12.0,
COc1ccccc1NC(=O)c1c(NC(=O)CCC(=O)O)sc2c1CCC(C(C)(C)C)C2 (stereo unspecified),-4.1,-10.5,1.5,-0.2,.,.,
COCCNCCOCCOc1ccc(C)cc1[N+](=O)[O-],-7.8,58.3*,-1.3,0.2,11.1,10.5,
CCOC(=O)NC(Nc1nc(C2CC2)cs1)(C(=O)OCC)C(F)(F)F (stereo unspecified),1.8,2.4,-1.5,0.2,.,.,
COc1cc(CN2CCN(Cc3ccccc3C)CC2)cc(OC)c1,-2.9,80.1*,-0.5,-0.3,2.2,10.2,
Cc1cc(C)c([N+](=O)[O-])c(C)c1C1C(C#N)=C(N)Oc2n[nH]c(C)c21 (stereo unspecified),11.7,4.6,0.0,0.3,.,.,
CC(C(=O)NC12CC3CC(CC(C3)C1)C2)N(C)CCOc1ccccc1 (stereo unspecified),2.2,50.8*,-2.1,-0.2,4.6,15.0,
Cc1ccc(OCCN2CC(C)OC(C)C2)c(Cl)c1 (stereo unspecified),-9.9,64.5*,0.9,-0.2,8.8,6.7,
O=C(c1ccc(-c2cnn(-c3ccc(Cl)cc3)c2)nc1)N1CCOCC1,9.6,57.7*,-1.9,0.8,9.3,16.0,
COc1ccc(CN2CCN(Cc3ccco3)CC2)cc1OC,2.1,71.2*,0.7,0.1,-16.3,2.3,
CC1CCCCN1C(=O)CSc1nnc(-c2ccc3c(c2)OCO3)o1 (stereo unspecified),-2.9,2.9,3.1,0.1,.,.,
COc1ccc(/C=C2\SC(=Nc3cccc(C)c3C)NC2=O)c(OC)c1,6.2,3.9,1.0,0.0,.,.,
Cc1ccnc(Nc2ccc(NCCNC(=O)c3ccc(F)cc3)nn2)c1,3.3,55.6*,0.8,-1.4,60.8*,93.7*,
Cc1cc(=O)n2[nH]c(CC(=O)NC3(c4ccc5c(c4)OCO5)CCCC3)nc2n1,8.7,7.1,-1.3,0.6,.,.,
O=C(Cc1cn(-c2ccc(N3CCCC3CO)nn2)c2ccccc12)NC1CC1 (stereo unspecified),-7.5,2.1,-0.7,-0.1,.,.,
CCC[C@@H]1NC(=O)[C@H]2CN(Cc3ccc(C)c(F)c3)CCN2C1=O,-3.2,8.0,-0.3,0.1,.,.,
CC(C)NC(=O)C1CCN(Cc2cccc(OCc3ccccc3)c2)CC1,4.6,57.0*,-0.2,0.6,-10.2,-6.5,
O=S(=O)(NCC(c1ccc(F)cc1)N1CCOCC1)c1ccc2c(c1)OCCO2 (stereo unspecified),5.4,55.3*,-1.0,0.0,5.7,4.2,
CC(=O)Nc1ccc(N2C(=O)c3ccc(Oc4ccccc4)cc3C2=O)cc1,2.5,-1.3,-1.6,0.0,.,.,
Cc1ccc(NC(=O)c2ccc(NCc3ccc(F)cc3)c([N+](=O)[O-])c2)c(C)c1,18.9,11.8,-0.8,0.1,.,.,
CC1(C)CC(=O)c2cn(-c3ccc(Cl)cc3)c(=N)c(C#N)c2C1,-8.4,54.8*,0.6,0.0,0.7,0.4,
Cc1ccc(S(=O)(=O)Nc2ccc(Br)cc2)cc1S(=O)(=O)Nc1ccc(Br)cc1,5.1,52.7*,-0.4,0.2,15.7,10.5,
COc1cccc(CN2CCN(S(=O)(=O)c3ccccc3[N+](=O)[O-])CC2)c1OC,-18.3,53.4*,1.1,-0.4,23.4,21.2,
